The source of these data is PubChem BioAssay AID493168 (National Center for Advancing Translational Sciences (NCATS), 2011).

Inconclusive results are not listed. Unmarked numbers belong to inactive results. Activity calls are given as the source filed them. Calls follow the shape of the dose curve; as a rule, active = well fitted inhibition curve with a large enough effect; inconclusive = small, poorly fitted or top-dose-only effect, or effect the other way; inactive = flat fitted curve, though single readings scatter.
Potency is read from the fitted curve at half-maximal effect.

This assay deals with Ubiquitin carboxyl-terminal hydrolase 2 (Homo sapiens) (UniProt O75604). The assay is described as follows: Confirmation Assay for Inhibitors of Ubiquitin-specific Protease USP2a Using CHOP2 as the Reporter. Also: nearly all actives have a fitted effect of over 55% in size.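 As to activity change, negative = inhibition: plate controls were DMSO wells for no effect and full inhibition by NEM control for full effect.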 The settings on record: USP2 core, Ub-CHOP2 coupled reporter fluorescence; series mostly up to 38.3 µM; activity change, negative = inhibition: at the top concentration. The text has this: NIH Molecular Libraries Probe Centers Network [MLPCN] NIH Chemical Genomics Center [NCGC] MLSCN Grant: XO1-MH079852-01 PI Name: Nicholson, Ben. Progenra Inc, Malvern, PA NCGC Assay Overview: Homeostasis of cellular proteins is maintained through a combination of synthesis and degradation. The pathway that accounts for the majority of protein degradation is the ubiquitin-proteasomal pathway. Ubiquitin (Ub) is highly conserved in all cells and the generation of a multi-Ub chain typically targets proteins for degradation by the proteasome. However, ubiquitination is highly reversible and dynamic. Deubiquitination, the reverse process, is catalyzed through the action of enzymes referred to as isopeptidases or deubiquitinating enzymes (DUBs). This group of enzymes is collectively responsible for maintaining adequate pools of free ubiquitin and regulating the ubiquitination status of cellular proteins. The class of DUBs referred to as the ubiquitin-specific proteases (USP) family functions endoproteolytically to cleave Ub chains from a wide range of protein substrates. USP2a deubiquitinates fatty acid synthase (FASN) which has recently been identified as an emerging oncology target. To identify inhibitors of USP2a a cell-free assay was employed. […] The reporter enzyme chosen is an […] called CHOP2, which is activated when the Ub is cleaved by USP2. The free and now activated reporter can subsequently act on its reporter substrate. Thus, this coupled assay gives a fluorescent read-out at excitation/emission wavelengths of 485/531. The assay was developed by Progenra, Inc. and has been licensed for sale by LifeSensors, Inc. as Ub-CHOP2-Reporter-Kit (#PR1101).
Ubiquitin carboxyl-terminal hydrolase 2 (Homo sapiens), sequence (O75604 whole entry, looked up): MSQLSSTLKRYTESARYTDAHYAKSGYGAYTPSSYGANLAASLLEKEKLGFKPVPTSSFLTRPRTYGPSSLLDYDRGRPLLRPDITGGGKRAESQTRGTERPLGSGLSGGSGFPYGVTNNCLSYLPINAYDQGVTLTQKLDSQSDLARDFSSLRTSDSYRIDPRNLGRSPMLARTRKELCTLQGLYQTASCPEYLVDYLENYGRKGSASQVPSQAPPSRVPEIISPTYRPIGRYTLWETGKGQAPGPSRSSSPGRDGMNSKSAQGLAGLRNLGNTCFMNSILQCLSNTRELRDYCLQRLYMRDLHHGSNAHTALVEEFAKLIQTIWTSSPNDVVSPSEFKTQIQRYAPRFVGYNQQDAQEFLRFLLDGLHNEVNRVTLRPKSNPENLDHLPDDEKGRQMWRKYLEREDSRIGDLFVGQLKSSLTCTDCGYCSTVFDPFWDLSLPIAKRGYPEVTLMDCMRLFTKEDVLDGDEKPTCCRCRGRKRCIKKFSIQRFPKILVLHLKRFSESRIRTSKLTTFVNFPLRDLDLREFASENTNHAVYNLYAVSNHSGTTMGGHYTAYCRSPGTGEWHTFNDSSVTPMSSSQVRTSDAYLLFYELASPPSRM
NCGC Assay Protocol Summary: The assay buffer, prepared fresh at the day of the assay, contains 20mM Tris-HCl pH 8.0, 2mM CaCl2, 2mM beta-Mercaptoethanol, 0.05% CHAPS. 3ul of 20nM (10nM final) USP2 core, which is stored on ice, is dispensed into a medium-binding black solid Kalypsys 1,536 well plate using the Kalypsys dispenser. The assay plate is then pinned with 23nL compound with the Kalypsys pintool in columns 5-48. The controls are pinned as follows: column 1 two-fold dilutions of 2M NEM in duplicate; column 2 2M NEM (final concentration 38.2mM); column 3&4 DMSO. The assay plate is incubated at RT for 30min. Subsequently, 1.5uL of 100nM (25nM final) Ub-CHOP2 and 1.5uL of 100nM (25nM final) Reporter Substrate (both stored on ice and protected from light) were dispensed into the plate using the Kalypsys dispenser. Plates were read after 60min RT incubation on a ViewLux (Perkin Elmer) plate reader using the following wavelengths Ex 485nm /Em 531nm. Data were normalized to the to AC100 inhibition (NEM). Concentration-response curves were fitted to the normalized data and the concentration-response curves were then classified based on curve quality (r2), response magnitude and degree of measured activity. The time zero reading was used to flag fluorescence artifacts. Keywords: ubiquitination, deubiquitination, proteases, profluorescent, MLSMR, MLPCN, NIH Roadmap, qHTS, NCGC
Turning to `CC(=Nc1ccc2c(c1)CCC2)c1c(O)n(C)c(=O)n(C)c1=O`, the “activity change, negative = inhibition” value was 0.651%. On to `O=c1[nH]c(=O)n(Cc2ccc(F)cc2)c(O)c1C=NCCCn1ccnc1`, for which the “activity change, negative = inhibition” value is -3.8%. Same read-out and setting: as for `O=C1CC(=O)N(Cc2ccccc2)C(=O)N1CCCCCCN1C(=O)CC(=O)N(Cc2ccccc2)C1=O`, the figure is -1.12%. Still for that read-out and setting: as for `OC(c1ccncc1)(c1ccc(F)cc1)c1ccc(F)cc1`, the figure is -3.95%; as for `FC(F)(F)c1ccc2c(c1)N(CCCN1CCN(CCCl)CC1)c1ccccc1S2`, 0.492%.

For `Cc1nn(Cc2ccc(Cl)cc2Cl)c(Cl)c1C(=O)Nc1ccc(OC(F)F)cc1`, the “activity change, negative = inhibition” value is 1.17%.

`CCCC1=C(C(=O)OCC)C2(C(=O)Nc3ccc(C)cc32)C(C#N)=C(N)O1` (stereo not drawn): the “activity change, negative = inhibition” value is 3.9%. As for `O=C(O)c1cccc2c1NC(C(=O)O)C1CC(Sc3ccccc3[N+](=O)[O-])C(Cl)C21` (stereo not drawn), the Potency was 7.36 µM (active). On to `NC(N)=N/N=C/c1ccc(N(c2ccccc2)c2ccccc2)cc1`, for which the Potency is 16.5 µM (active). Consider `O=c1[nH]c(=S)n(Cc2ccco2)c(O)c1C=NCc1cccs1`, for which the “activity change, negative = inhibition” value was -18.4%. For the compound `Nc1ccc(S(=O)(=O)N2CCCCC2c2cccnc2)cc1` (stereo not drawn), the “activity change, negative = inhibition” value is 5.3%. For the compound `CC1Oc2cc3c(-c4c(O)cc(O)c5c(O)c6c(cc45)OC(C)C(C)C6=O)c(O)cc(O)c3c(O)c2C(=O)C1C` (stereo not drawn), the Potency was 13.1 µM (active). Regarding `O=C(COc1ccc(S(=O)(=O)N2CCOCC2)cc1)N1CCN(Cc2ccc3c(c2)OCO3)CC1`, the “activity change, negative = inhibition” value is 0.801%. Turning to `O=C1NC(=S)N(c2ccccc2)C(=O)/C1=C/c1ccco1`, the Potency is 14.7 µM (active). In the case of `O=C1NC(=O)N(Cc2ccco2)C(=O)/C1=C/c1cccn1CCOc1ccccc1Cl`, the “activity change, negative = inhibition” value is -3.58%. On the same count and under the same terms, the result for `COc1ccc(NC(=O)c2c(C)nn(Cc3ccccc3Cl)c2Cl)cc1Cl` reads 1.39%; that for `COc1ccc(S(=O)(=O)Cc2ccc(C(=O)N3CCC4(CC3)OCCO4)o2)cc1`, -0.023%. Take `O=C1NC(=O)N(Cc2ccco2)C(=O)/C1=C/C=C/c1ccco1`: the Potency is 13.1 µM (active).
